# Compound activity deposited in PubChem BioAssay by The Scripps Research Institute Molecular Screening Center.
# LYPLA1 inh = LYPLA1 (human) inhibition in PME1 counter-screen; actives 0.16% (n = 320,000); inhibition, % at 5.9 µM; recombinant LYPLA1, FP-Rh probe fluorescence polarization; O75608;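 active = inhibition above the mean of all tested compounds plus 3 SD, set per campaign, cut at about 14% in these data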;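 note: inhibitors block serine hydrolase probe labeling of LYPLA1 so polarization falls; 0% = enzyme with DMSO and 100% = wells lacking LYPLA1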
# Target sequence (O75608 whole entry, looked up): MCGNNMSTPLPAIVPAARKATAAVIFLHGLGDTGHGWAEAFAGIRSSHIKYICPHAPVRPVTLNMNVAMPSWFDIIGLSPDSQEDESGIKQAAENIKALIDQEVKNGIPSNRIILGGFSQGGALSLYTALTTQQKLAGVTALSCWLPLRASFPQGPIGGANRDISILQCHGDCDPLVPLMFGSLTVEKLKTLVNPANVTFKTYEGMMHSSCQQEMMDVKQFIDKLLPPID
# PREPL inhibitor = human PREPL enzyme inhibition; Q4J6C6; recombinant PREPL, fluorescence polarization activity-based probe; inhibition, % at 5.96 µM; actives 0.68% (n = 320,000); in the data active = inhibition above about 43%;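 note: 0% = enzyme with DMSO and 100% = wells lacking enzyme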
# LYPLA2 counter = LYPLA2 (human) inhibition in PME1 counter-screen | O95372 | recombinant LYPLA2, FP-Rh probe fluorescence polarization | inhibition, % at 5.9 µM | actives 0.38% (n = 320,000) | AID 2177;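 active = inhibition above the screen-wide mean plus 3 SD, limit set per campaign, cut at about 26% in these data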;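 note: 0% = LYPLA2 with DMSO and 100% = wells lacking LYPLA2 enzyme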
# Fam108B counter = counter-screen for RBBP9 inhibitors: inhibitors of mouse Fam108B; recombinant Fam108B, FP-Rh probe fluorescence polarization; inhibition, % at 9.51 µM; actives 0.33% (n = 300,000); AID 1947;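 active = inhibition above the screen mean inhibition plus 3 SD, computed separately per campaign, cut at about 18% in these data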;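 note: inhibitors lower polarization as less probe binds the enzyme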
# GSTO1 inh = GSTO1 inhibition, counter-screen for RBBP9 inhibitors. P78417. recombinant GSTO1, activity-based probe fluorescence polarization. inhibition, % at 5.96 µM. actives 1.1% (n = 300,000). AID 1974;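 active = inhibition above the campaign mean inhibition plus 3 SD, cut at about 35% in these data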;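 note: 0% = GSTO1-1 with DMSO and 100% = wells lacking GSTO1-1 enzyme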
# PME-1 primary = blocks human protein phosphatase methylesterase 1 | Q9Y570 | recombinant PME-1, FP-Rh probe fluorescence polarization | actives 0.53% (n = 320,000) | inhibition, % at 5.9 µM;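 active = inhibition above the campaign mean of all compounds plus 3 SD, cut at about 26% in these data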;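 note: competitive labeling of PME-1 active site by serine hydrolase directed probe; 0% = PME-1 with DMSO and 100% = wells lacking PME-1 enzyme; inhibitors block probe labeling so polarization falls and inhibition rises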
# Target sequence (Q9Y570 whole entry, looked up): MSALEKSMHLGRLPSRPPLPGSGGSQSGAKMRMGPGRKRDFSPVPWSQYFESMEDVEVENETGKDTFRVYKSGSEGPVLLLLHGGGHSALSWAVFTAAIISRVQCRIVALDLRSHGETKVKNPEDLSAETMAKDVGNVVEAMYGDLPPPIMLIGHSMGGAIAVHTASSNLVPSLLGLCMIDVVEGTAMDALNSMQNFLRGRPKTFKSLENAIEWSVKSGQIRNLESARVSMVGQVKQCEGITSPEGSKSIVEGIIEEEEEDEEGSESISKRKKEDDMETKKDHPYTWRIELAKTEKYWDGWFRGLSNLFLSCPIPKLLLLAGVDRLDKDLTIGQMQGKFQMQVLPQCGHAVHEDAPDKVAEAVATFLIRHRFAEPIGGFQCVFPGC
# GSTO1 confirm = confirmation of human GSTO1 inhibitors; recombinant GSTO1, probe fluorescence polarization; inhibition, % at 5.96 µM; shares compounds with GSTO1 inh; actives 54% (n = 2,400);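 active = inhibition above the primary screen's cutoff, its mean inhibition plus 3 SD, cut at about 35% in these data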;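 note: loss of polarization as inhibitors block binding of rhodamine sulfonate ester activity probe; 0% = GSTO1 with DMSO and 100% = wells lacking GSTO1 enzyme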
# GSTO1 ABPP inh = blocks recombinant human glutathione S-transferase omega 1; actives 30% (n = 130); inhibition, % at 1 µM; shares compounds with GSTO1 inh; recombinant GSTO1, gel ABPP SE-Rh probe fluorescence; AID 463110;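 active = inhibition of the enzyme GSTO1 above about 75%, limit read from the data; inactive = inhibition below that limit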
# * = called active by the depositor; . = no result shown. Compounds with a hit are over-represented: about 2% of the library has one in this group of screens.
SMILES,LYPLA1 inh,PREPL inhibitor,LYPLA2 counter,Fam108B counter,GSTO1 inh,PME-1 primary,GSTO1 confirm,others
O=C(c1cc(COc2ccc(F)cc2F)on1)N1CC2C[C@@H]3CC1C[C@H](C2)C3,0,13,7,1,7,3,.,
O=C1C(NS(=O)(=O)c2ccc(Br)cc2)=C(N2CCCCC2)C(=O)c2ccccc21,-1,31,6,0,42*,11,12,
CN(C)c1nc(Cl)nc(N(C#N)CCOc2ccccc2)n1,-2,-6,5,-1,44*,0,69*,
CC(=O)Nc1cccc(C(=O)N/N=C/c2c[nH]c3ccccc23)c1,2,-1,4,-2,0,1,.,
Cc1ccc(S(=O)(=O)N(CC(=O)NCc2ccc(F)cc2)C(=O)N2CCN(C)CC2)cc1,-3,3,-3,1,3,-4,.,
O=C(Nc1ccccc1F)c1ccc([N+](=O)[O-])s1,4,0,7,-3,44*,6,12,
O=C(OCC(=O)N1CCC(c2ccccc2)=N1)c1ccc([N+](=O)[O-])s1,1,6,15,12,58*,12,29,
N#C/C(=C\c1ccccc1C(=O)O)c1nc2ccccc2[nH]1,-3,34,-1,-8,2,9,.,
O=C(O)CCCN1C(=O)/C(=C\c2ccccc2OCc2ccccc2)SC1=S,0,13,14,0,39*,18,48*,
NC1=NC(=O)/C(=C\c2cc([N+](=O)[O-])ccc2Cl)S1,5,2,-3,-3,46*,-1,11,
COc1ccccc1N(O)C1CC(=O)N(c2ccc(F)cc2)C1=O (centres undefined),4,6,8,4,57*,-2,3,
COc1cc(NC(=O)CSc2nc3c(C)ccc(C)c3cc2C)c(C(=O)O)cc1OC,-6,7,-5,7,-3,2,.,
O=C(CSc1ncn[nH]1)Nc1ccc(Cl)c(Cl)c1,-3,-15,0,-5,52*,-1,34,
NS(=O)(=O)c1ccc(CCNC(=O)NC2(C(F)(F)F)Oc3ccccc3O2)cc1,-2,-5,5,2,47*,-4,2,
NS(=O)(=O)c1ccc(CNS(=O)(=O)c2cccc3nonc23)cc1,0,8,-9,0,15,11,.,
CCOC(=O)c1c(NC(=O)C2CCCCC2C(=O)O)sc2c1CCCCC2 (centres undefined),-1,-6,-5,1,54*,-1,47*,
COC(=O)c1cccc(-c2ccc(C(c3c(C)[nH][nH]c3=O)c3c(C)[nH][nH]c3=O)o2)c1,-3,-4,-5,-1,59*,-1,54*,
COc1ccc(N2CC(C(=O)OC(C)C(=O)c3ccccc3)CC2=O)cc1 (centres undefined),2,10,3,5,10,-1,.,
CCN1C(=O)[C@@H]2[C@@H](c3ccc(-c4ccc(F)cc4)cc3)N3CCC[C@@]3(C(=O)OC)[C@@H]2C1=O,-3,23,0,4,8,3,.,
Cc1cccc(OCc2nnc(SCC(=O)O)n2-c2ccccc2)c1,-3,5,3,-1,-1,1,.,
CC(=O)NCCCC(=O)NN1C(=S)N(Cc2ccccc2)C(=O)C1CC(=O)Nc1cccc(C)c1 (centres undefined),0,-3,-1,1,10,6,.,
O=C(O)c1cccc(Cn2c(Cl)c(/C=N/Nc3ccccc3)sc2=O)c1,7,11,5,8,50*,8,65*,
COc1ccc(NC(=O)CCc2nnc3ccc(N4CCC(C)CC4)nn23)cc1,4,8,13,1,-1,7,.,
CCOc1cc(C2C3=C(CCCC3=O)N(CCC(=O)O)C3=C2C(=O)CCC3)ccc1OS(=O)(=O)c1ccc(C)cc1,2,17,-1,0,78*,2,70*,
COc1ccc(CC2=CC(=O)c3ccccc3C2=O)cc1,-3,-4,0,10,67*,12,15,
SMILES,LYPLA1 inh,PREPL inhibitor,LYPLA2 counter,Fam108B counter,GSTO1 inh,PME-1 primary,GSTO1 confirm,others
CCOc1ccc(C(c2c(C)[nH][nH]c2=O)c2c(C)[nH][nH]c2=O)cc1OC,-2,-3,-1,1,42*,-9,1,
CC(=O)NC1=C(N(C)C2CCS(=O)(=O)C2)C(=O)c2ccccc2C1=O (centres undefined),0,0,-2,2,38*,3,4,
COc1ccc(NCc2nc3ccccc3n2CCOc2ccccc2)cc1,-3,40,4,4,2,15,.,
CC1(OC(=O)C2CCCC2)C(=O)C=C2C=C3CCCN3C=C2C1=O (centres undefined),-1,13,1,4,21,7,.,
Cc1ccc(-n2nc(C)c3c2OC(N)=C(C#N)C3c2ccc(C)o2)cc1 (centres undefined),0,5,1,3,48*,4,12,
COc1ccc(C)cc1NC(=O)C1CCN(S(C)(=O)=O)CC1,-1,2,-1,1,4,-9,.,
COc1ccc(O)c(C(=O)C2c3ccccc3C(=O)N2c2ccc(C)cc2)c1 (centres undefined),-6,17,-10,-7,62*,-9,1,
Cc1ccc(-c2cc(C(=O)N3CCCc4ccccc43)no2)cc1,-1,14,1,-4,-1,3,.,
CC(C)OCCCn1c(SCC(=O)Nc2ccccc2C(F)(F)F)nc2nccnc2c1=O,-4,6,6,1,19,-2,.,
CC1CCN(C2CCN(S(=O)(=O)c3ccc(C(F)(F)F)cc3)CC2)CC1,0,-9,-1,2,8,-3,.,
CCCN(C(=O)CCl)C1=CCCCC1,-2,8,-5,-3,38*,0,58*,GSTO1 ABPP inh=63
Cc1nn(-c2ccccc2)c(Cl)c1CN(C(=O)CCl)c1ccc(Cl)cc1,-1,-1,-4,2,82*,-4,93*,GSTO1 ABPP inh=88*
O=C(NCCCc1ccccc1)c1ccc(CS(=O)Cc2ccc(Cl)cc2)o1 (centres undefined),-1,3,1,1,0,-2,.,
O=C(CSc1nnc(-c2ccco2)o1)c1ccc(F)c(F)c1,7,10,10,-1,38*,0,31,
CCCCNC(=O)Oc1cc(CCl)on1,-1,6,5,0,83*,1,91*,GSTO1 ABPP inh=21
O=C(CCl)N(c1ccccc1)c1c[nH]c2ccccc12,-3,-4,-11,5,70*,2,78*,GSTO1 ABPP inh=34
Cc1ccccc1NC(=O)Cc1nc(CCl)cs1,-3,-2,-1,2,93*,-6,95*,GSTO1 ABPP inh=74
